ssDAF12 agonist: activators of S. stercoralis DAF-12 nuclear receptor. HEK293 ssDAF-12/GRIP1 lit1-tk-luc reporter, luminescence; % of 3 µM dafachronic acid response. actives 1% (n = 370,000). activation, % at 6.8 µM;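 active means activation above the mean over all tested compounds plus 3 SD, cut at about 0.9% in these data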;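 further: 0% = DMSO-only wells and 100% = 3 µM delta7-dafachronic acid wells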
hcDAF-12 act: activators of H. contortus DAF-12 nuclear receptor. HEK293 hcDAF-12 lit1-tk-luc reporter, luminescence; 0% DMSO, 100% Δ7-dafachronic acid. activation, % at 6.8 µM. actives 1.4% (n = 370,000);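 active means activation above the mean of all tested compounds plus 3 SD, cut at about 5.5% in these data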;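 further: 100% = response to 3 µM Δ7-dafachronic acid high control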
DAX1 inh-1: inhibitors of DAX1 repression of SF-1 activated StAR promoter; HEK293T StAR-luciferase reporter, SF-1/DAX-1 repression relief; inhibition, % at 6.8 µM; actives 1.1% (n = 370,000); AID 652010;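 active means inhibition above the mean over all tested compounds plus 3 SD, cut at about 3.6% in these data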;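 further: 0% = DAX-1 cells with DMSO and 100% = cells lacking DAX-1 with DMSO; higher inhibition means more luminescence from relief of DAX-1 repression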
hgDAF12 agonist: agonists of H. glycines DAF-12 nuclear receptor | actives 1.8% (n = 370,000) | HEK293 GAL4-hgDAF12 UAS-luciferase reporter, agonist luminescence; normalized to butyrate control | AID 687014 | activation, % at 6.8 µM;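 active means activation above a cutoff set at the mean of all screened compounds plus 3 SD, cut at about 10% in these data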;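 further: 0% = DMSO wells and 100% = sodium butyrate wells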
DAX1 inh-2: inhibitors of human orphan nuclear receptor DAX1 (NR0B1). HEK293 Gal4-DAX1 luciferase reporter, luminescence. actives 0.99% (n = 340,000). inhibition, % at 6.75 µM. AID 504766;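 active means inhibition above the mean over all tested compounds plus 3 SD, cut at about 4.2% in these data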;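 further: 0% = DAX1-transfected cells with DMSO and 100% = empty-vector control cells with DMSO; inhibition shows as a rise in luminescence from relieved DAX1 repression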
Target sequence (P51843 207-470 limits assumed): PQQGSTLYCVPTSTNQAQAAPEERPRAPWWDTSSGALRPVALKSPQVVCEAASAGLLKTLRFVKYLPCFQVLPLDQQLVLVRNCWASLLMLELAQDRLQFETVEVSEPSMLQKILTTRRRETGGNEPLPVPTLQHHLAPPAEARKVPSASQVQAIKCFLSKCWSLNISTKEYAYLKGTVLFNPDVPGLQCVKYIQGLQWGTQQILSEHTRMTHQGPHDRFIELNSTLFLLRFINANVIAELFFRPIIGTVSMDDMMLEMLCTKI
Active calls of the source: *; · = not tested or not shown. The list is not random: actives were taken first. Their share in the collection is about 4.1%.

SMILES	ssDAF12 agonist	hcDAF-12 act	DAX1 inh-1	hgDAF12 agonist	DAX1 inh-2
O=c1[nH]c(=O)n(-c2ccc(Br)cc2)c(O)c1C=NCCN1CCCCC1	-1	0	1	1	6.4*
CC1CCCN(c2ccc(C(=O)N3CCC4(CC3)OCCO4)cc2[N+](=O)[O-])C1 (stereo not drawn)	-1	-3	1	-1	-1
CN1CCCN(C(=O)COc2ccc(Br)cc2)CC1	0	1	0	2	2
C=CCc1ccc(OC)cc1	-2	2	0	4	4.5*
COc1cc(C=C2C(=O)NC(=O)NC2=O)ccc1OCc1ccc([N+](=O)[O-])cc1	-1	3	2	13*	2
Cn1cccc1/C=C1\C(=O)NC(=O)N(Cc2ccccc2Cl)C1=O	-1	1	0	0	3
COCCNC(=O)Cn1cc(C(=O)c2ccccc2F)c2ccccc21	-1	1	0	-2	0
Cc1cc(C)n2nc(C)[n+](C)c2n1	-1	0	0	-1	2
Fc1cccc(F)c1-c1nc(-c2ccc(Cl)cc2)no1	1.8*	3	0	8	2
O=c1[nH]c(=O)n(-c2cccc(F)c2)c(O)c1/C=C1\C=Nc2ccccc21	0	5.7*	0	1	1
CN1C(=O)[C@@]23C[C@]4(c5c[nH]c6ccccc56)c5ccccc5N(S(=O)(=O)c5ccccc5)[C@@H]4N2C(=O)[C@@H]1SS3	-4	-9	·	-14	·
CN1OC[C@@H]2CN3C4(C[C@@H]21)c1ccccc1C3(c1ccccc1)c1ccccc14	-1	-1	0	-3	·
Nc1ccc(Cl)c(Cl)c1	1.1*	0	0	2	0
O=c1[nH]c(=O)n(Cc2ccccc2)c(O)c1/C=C1\C=Nc2ccccc21	-1	4	0	0	0
C=CCOC(=O)c1ccccc1N	-1	-3	1	-4	1
c1cncc(-c2ccc3n2Cc2cnnn2-c2ccccc2-3)c1	-2	-3	-1	2	·
Cc1cccc(-n2c(O)c(C=NCCN3CCCCC3)c(=O)[nH]c2=O)c1	-1	-2	-1	-1	0
S=P(c1ccccc1)(c1ccccc1)c1c[n+](Cc2ccccc2)c2ccccn12	-2	0	·	-5	·
CCN(CC)P(c1n(C)cc[n+]1C)N(CC)CC	-1	-1	0	0	6.2*
O=C(c1ccc(N2CCCCC2)c([N+](=O)[O-])c1)N1CCC2(CC1)OCCO2	-2	-1	-1	-1	5.1*
O=C(CSc1ccccc1)N1CCC2(CC1)OCCO2	-1	3	3.9*	4	1
COc1cc(C(=O)N2C[C@H]3C[C@@H](C2)c2cccc(=O)n2C3)cc(OC)c1OC	0	-1	0	1	4.9*
Cc1cc(OCC(=O)N2CCC(C(=O)NCC(C)C)CC2)c2c3c(c(=O)oc2c1)CCCC3	-1	-2	0	1	1
Cn1cc(C=C2C(=O)NC(=O)NC2=O)c2ccccc21	0	5	0	0	0
CC1(C)CN=C(Nc2nc3ccccc3s2)S1	1.5*	5	3	10	3
SMILES	ssDAF12 agonist	hcDAF-12 act	DAX1 inh-1	hgDAF12 agonist	DAX1 inh-2
Cc1ccccc1NC(=S)NC(NC(=O)CF)C(Cl)(Cl)Cl (stereo not drawn)	-1	1	0	-5	5.6*
N#CC1c2ccccc2-n2nncc2CN1C(=O)CCc1ccccc1 (stereo not drawn)	-1	0	0	1	0
CC1CCN(CC(=O)c2ccccc2Cl)CC1	0	4	1	11*	2
c1ccc2c(c1)-c1cccc3cccc-2c13	-1	0	1	0	5.3*
CCOc1cc(/C=C2\C(=O)NC(=O)N(C)C2=O)cc([N+](=O)[O-])c1O	-2	0	0	4	13*
O=C1OC(c2ccc(Cl)cc2)=N/C1=C\N1CC2CC(C1)c1cccc(=O)n1C2 (stereo not drawn)	1.6*	-1	0	5	2
O=C1NC(=O)C(=Cc2ccc(Oc3ccc([N+](=O)[O-])cc3)cc2)C(=O)N1	·	·	·	·	1
CN(C)c1ccc([N+](=O)[O-])c([N+](=O)[O-])c1	-1	1	0	-2	4.4*
